Values joined by “and” are separate entries in the source; they are usually repeats but may differ in a detail not shown here. Equal entries are not always repeated. This is part of a sample that, as a whole, favours compounds with a hit. Of some 83,000 tested, about 20% had one in any assay.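 Each cell line was grown in a 96-well plate and treated with one concentration of compound for 48 hours. Values below 10 were considered active.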 Active and inactive are the calls of the source.
Each molecule was assayed on MDA-MB-468 breast (assay: NCI-60 one-dose screen, 48 h (100 = growth as untreated, 0 = no growth, -100 = all killed)). Details: 10 µM unless noted.

| Structure (SMILES) | growth |
| --- | --- |
| COc1ccc(/C=C/C(=O)O)cc1OC | 99.5% (inactive) and 102% (inactive) |
| CNC(=O)c1c(I)c(NC(C)=O)c(I)c(C(=O)O)c1I | 102% (inactive) |
| COc1cc(NC(=O)c2cncnc2Nc2ccc3c(ccn3Cc3cccc(F)c3)c2)cc(OC)c1 | 42.8% (inactive) |
| Nc1nc(N)c2c(n1)NC(c1ccc(Cl)cc1)C1CCc3ccccc3C1=N2 (stereo not given) | 18.6% (inactive) |
| COc1cc(/C=C2\C(=O)N(c3c(Cl)cccc3Cl)c3ccccc32)cc(OC)c1O | 57.4% (inactive) |
| O=C1c2ccccc2C(=O)c2c(NCCNCCO)ccc(NCCNCCO)c21 | -71.9% (active) and -54.1% (active) and -20.9% (active) |
| CCOC(=O)Nc1ccc2c(c1)/C(=N\NC(N)=S)c1ccccc1-2 | 55.3% (inactive) and 75.3% (inactive) |
| COc1nccnn1 | 82.9% (inactive) |
| CN1CCN(C)c2cncc(Br)c2C1=O | 106% (inactive) |
| COS(=O)(=O)CCN(CCOS(C)(=O)=O)S(C)(=O)=O | 104% (inactive) |
| O=C(c1ccccc1)c1ccc(N2C(=O)C3C4c5ccccc5C(/C=C/C(=O)c5ccccn5)(c5ccccc54)C3C2=O)cc1 (stereo not given) | 21.9% (inactive) |
| CCOC(=O)C(=O)C(C(=O)OCC)c1ccccc1 (stereo not given) | 111% (inactive) |
| COc1ccc(/C=N/NC(=O)Cn2nnc3ccccc32)cc1 | 103% (inactive) |
| O=C1c2ccccc2-c2ccccc2C1(Cl)Cl | -86.6% (active) |
| COc1ccc2c(c1)C1=NN(C(=O)CO)[C@H](c3ccc(OC(F)(F)F)cc3)[C@@H]1CC2 | 117% (inactive) |
